Each structure is given as a SMILES string. This is part of a sample that, as a whole, favours compounds with a hit. Of some 83,000 tested, about 20% had one in any assay.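 Each cell line was grown in a 96-well plate and treated with one concentration of compound for 48 hours. Values below 10 were considered active.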 Values without a mark were called inactive. Activity calls are given as the source filed them.

Among the test systems are NCI-H23 lung; NCI-H226 lung; NCI-H322M lung; HOP-62 NSCLC; NCI-H460 lung; HOP-92 NSCLC; NCI-H522 lung; A549/ATCC NSCLC; 786-0 renal; COLO 205 colon.
Common to all, as to test: NCI-60 one-dose screen, 48 h (100 = growth as untreated, 0 = no growth, -100 = all killed)
Holding throughout (conditions): 10 µM unless noted

In the case of `CC(C)OC(=O)Nc1cc(F)c(F)cc1F`, the growth was 99% with NCI-H23 lung; 98% in the test with NCI-H226 lung; 96.3% in the test with NCI-H322M lung; 99.8% in the test with HOP-62 NSCLC; 104% in the test with NCI-H460 lung; 102% with HOP-92 NSCLC. Besides, the growth was 97.8% in the test with NCI-H522 lung, 97.8% in the test on A549/ATCC NSCLC, 107% in the test on 786-0 renal and 113% in the test with COLO 205 colon.

For `COc1ccc(N(c2nc(-c3ccc([N+](=O)[O-])cc3)cs2)C(C)C)cc1`, the growth in the test on NCI-H23 lung was 65%; in the test on NCI-H226 lung it was 76.3%; in the test on NCI-H322M lung, 83.1%; in the test with HOP-62 NSCLC, 84.8%; in the test on NCI-H460 lung, 84.1%; in the test on HOP-92 NSCLC, 74.3%. Also, the growth in the test on NCI-H522 lung is 67.8%; in the test with A549/ATCC NSCLC it was 85.3%; with 786-0 renal, 88.4%; in the test with COLO 205 colon it was 108%.

Consider `C=CCCC1(C)NC(=O)NC1=O` (stereo not given), for which the growth was 96.5% in the test with NCI-H23 lung; 105% in the test on NCI-H226 lung; 108% in the test on NCI-H322M lung; 84% in the test with HOP-62 NSCLC; 104% with NCI-H460 lung; 87.1% in the test with HOP-92 NSCLC. In addition, the growth is 86.1% in the test on NCI-H522 lung, 93.4% in the test with A549/ATCC NSCLC, 93.5% with 786-0 renal and 102% in the test with COLO 205 colon.

`Cc1ccccc1-n1nnc(C(=O)Nc2nc3ccc(F)cc3s2)c1C`: the growth with NCI-H23 lung is 55.7%; in the test with NCI-H226 lung, 48.4%; in the test on NCI-H322M lung, 71.2%; in the test with HOP-62 NSCLC, 86%; in the test on NCI-H460 lung it was 65.7%; with HOP-92 NSCLC, 55.7%. Besides, the growth in the test with NCI-H522 lung was 66.4%; in the test on A549/ATCC NSCLC, 64.5%; in the test with 786-0 renal, 76.2%; with COLO 205 colon, 80.5%.

Turning to `C=C(C)[C@@H]1CC[C@]2(C(N)=O)CC[C@]3(C)[C@H](CC[C@@H]4[C@@]5(C)C/C(=C/c6cccnc6)C(=O)C(C)(C)[C@@H]5CC[C@]43C)[C@@H]12`, the growth is 18.9% [100 µM] in the test with NCI-H23 lung; 9.08% [100 µM] (active) with NCI-H226 lung; 12.7% [100 µM] in the test on NCI-H322M lung; 3.06% [100 µM] (active) in the test on HOP-62 NSCLC; -42.8% [100 µM] (active) with NCI-H460 lung; 16.8% [100 µM] in the test on HOP-92 NSCLC. For the same molecule, the growth with NCI-H522 lung is -16.8% [100 µM] (active); with A549/ATCC NSCLC, 14.2% [100 µM]; in the test with 786-0 renal, 18.1% [100 µM]; in the test with COLO 205 colon, -23.6% [100 µM] (active).

Take `C1=C[C@H]2O[C@@H]1c1ccc3[nH]ccc3c12`: the growth in the test with NCI-H23 lung was 96%; with NCI-H226 lung, 101%; with NCI-H322M lung, 110%; in the test on HOP-62 NSCLC, 96.6%; in the test on NCI-H460 lung, 102%; in the test with HOP-92 NSCLC, 120%. In addition, the growth in the test on NCI-H522 lung is 41.7%; in the test with A549/ATCC NSCLC, 89.4%; with 786-0 renal, 106%; with COLO 205 colon it was 110%.

As to `[2H]C1([2H])CCN(C(=O)C2CC2)c2cc(NS(=O)(=O)c3ccc(-c4cccc(C(N)=O)c4)cc3)ccc21`, the growth in the test on NCI-H23 lung was 44%; in the test with NCI-H226 lung, 61.1%; in the test with NCI-H322M lung it was 64.6%; with HOP-62 NSCLC it was 29.1%; with NCI-H460 lung it was 17.3%; in the test on HOP-92 NSCLC it was 33.3%. The growth in the test with NCI-H522 lung was 14%; in the test on A549/ATCC NSCLC, 45.2%; in the test with 786-0 renal, 81.8%; in the test on COLO 205 colon it was 37.7%.

As for `CN(C)CCCNc1nc(-c2cccc(C(Cl)(Cl)Cl)c2)nc(C(Cl)(Cl)Cl)n1`, the growth was 101% in the test with NCI-H23 lung; 109% in the test on NCI-H226 lung; 93.7% in the test on NCI-H322M lung; 111% with HOP-62 NSCLC; 108% with NCI-H460 lung; 53% in the test on HOP-92 NSCLC. The growth in the test on NCI-H522 lung is 94.9%; with A549/ATCC NSCLC, 105%; with 786-0 renal, 99%; in the test with COLO 205 colon it was 119%.

Turning to `Brc1ccc2c(c1)CN(C1CCCCC1)CO2`, the growth was 96.9% with NCI-H23 lung; 91.3% in the test with NCI-H226 lung; 124% in the test on NCI-H322M lung; 100% in the test with HOP-62 NSCLC; 102% with NCI-H460 lung; 89.3% in the test on HOP-92 NSCLC. The growth is 108% in the test on NCI-H522 lung, 110% in the test with A549/ATCC NSCLC, 117% in the test with 786-0 renal and 116% with COLO 205 colon.

For the molecule `COc1ccc2c(c1)c(-c1noc(C(=O)c3cn(C)c4ncc(Br)cc34)n1)cn2C`, the growth in the test with NCI-H23 lung is 30.1%; in the test with NCI-H226 lung, 26.6%; in the test on NCI-H322M lung it was 92.9%; with HOP-62 NSCLC, 53.1%; in the test with NCI-H460 lung, 76.7%; with HOP-92 NSCLC, 7.92% (active). Besides, the growth with NCI-H522 lung is 67.9%; in the test with A549/ATCC NSCLC, 28.1%; with 786-0 renal, 59%; in the test on COLO 205 colon, 68.4%.

For the molecule `CC[C@@H]1NC(=O)[C@@H]2CCCCN2C(=O)[C@@H]2CCCN2C(=O)[C@@H](NC(=O)[C@H](Cc2cc(F)cc(F)c2)NC(=O)Nc2ccc(C3CC3)cc2F)[C@H](C)OC(=O)[C@@H]2C[C@@H](C)CN2C1=O`, the growth with NCI-H23 lung was 25.7%; in the test on NCI-H226 lung, 15.5%; in the test with NCI-H322M lung, 41.1%; in the test with HOP-62 NSCLC it was 26.7%; in the test on NCI-H460 lung, 13.5%; with HOP-92 NSCLC it was -3.81% (active). The growth in the test with NCI-H522 lung is 19.9%; with A549/ATCC NSCLC, 19.9%; in the test on 786-0 renal, 16.4%; in the test on COLO 205 colon it was -40.4% (active).

On to `C#C[C@]1(O)CC[C@H]2[C@@H]3CC=C4c5nc(Nc6ncccn6)sc5CC[C@]4(C)[C@H]3CC[C@@]21C`, for which the growth in the test on NCI-H23 lung is 77.8%; in the test with NCI-H226 lung, 68.8%; in the test with NCI-H322M lung, 74.3%; in the test on HOP-62 NSCLC, 38.3%; in the test with NCI-H460 lung, 31.2%; with HOP-92 NSCLC, 52.2%. Moreover, the growth in the test with NCI-H522 lung was 81%; with A549/ATCC NSCLC it was 43.4%; in the test on 786-0 renal, -45.2% (active); with COLO 205 colon, 92.4%.

As to `O=C1CC(C(F)(F)F)Cc2nc3ccc(Br)cc3cc21` (stereo not given), the growth in the test with NCI-H23 lung is 83.3%; in the test with NCI-H226 lung it was 87.6%; in the test on NCI-H322M lung, 78.2%; with HOP-62 NSCLC it was 87.1%; in the test on NCI-H460 lung, 87.8%; in the test with HOP-92 NSCLC, 85.8%. Further, the growth in the test with NCI-H522 lung was 84.8%; in the test on A549/ATCC NSCLC, 91.8%; in the test with 786-0 renal, 96.4%; in the test with COLO 205 colon it was 100%.

Values taken from PubChem BioAssay (NCI).
